Results published in PubChem BioAssay.

assay: budding yeast growth modifiers under rapamycin – strain BY4716, OD600, 96 h, primary screen (AID 1091); note: test concentration not given here; details: S. cerevisiae BY4716 + rapamycin, higher = more signal, called active from +8 up or from −8 down

z-score, inactive:
[N-]=[N+]=Nc1ccccc1[C@H]1OC(c2ccc(OCCCO)cc2)=N[C@@]1(Cc1ccccc1)C(=O)N1CCCCC1 2.21
CCCNC(=O)[C@@]1(c2ccc([N+](=O)[O-])cc2)CC(=O)N(C2CCCCC2)[C@@H]1c1ccc(CO)cc1 1.11
CN1C(=O)C2C=CC(C(O)c3ccccn3)N(N(c3ccccc3)c3ccccc3)C2C1=O (centres undefined) 0.491
COCCOC(=O)N1C(=O)[C@@]2(c3cc(C#CC4=CCCCC4)ccc31)[C@H](c1ccc(O)cc1)N1[C@H](c3ccccc3)[C@H](c3ccccc3)OC(=O)[C@H]1[C@@H]2C(=O)N1CCN(c2ncccn2)CC1 0.58
C[N+](C)(C)CCCCCCNC(=O)[C@H]1C[C@H]2C(=O)N[C@@H](Cc3ccccc3)C(=O)N2[C@H]1c1ccc(O)cc1 0.0818
O=C1NC(=O)C2C1C=CC(C(O)c1cccc3ccccc13)N2Nc1ccc(Cl)cc1Cl (centres undefined) 2.56
COC(=O)[C@@]1(Cc2ccc(F)cc2)[C@H]2c3cc(C(=O)N4CCCC4)n(CCc4ccc(O)c(O)c4)c3C[C@H]2CN1C(=O)c1ccccc1 1.96
O=C(CS)NCCCCCCNC(=O)[C@H]1C[C@H]2C(=O)N[C@@H](Cc3ccccc3)C(=O)N2[C@H]1c1ccc(O)cc1 1.12
C#CCN([C@@H](Cc1ccc(O)cc1)C(=O)OC)[C@@H](/C=C/C1CC1)[C@H](O)Cc1ccccc1 0.417
CCOC(=O)c1ccc(NC(=O)O[C@H]2[C@H](OC(=O)Nc3ccc4c(c3)OCO4)[C@@H](OC(=O)Nc3ccc4c(c3)OCO4)[C@@H](OC)O[C@@H]2CO)cc1 7.12
O=c1n(-c2ccccc2)c(=O)n2n1CC(COc1ccccc1)=C([C@H](O)CCc1ccccc1)[C@@H]2CO -0.868
COc1ccc([Si](C)(C)[C@@H]2[C@@H](CC(=O)N3Cc4ccccc4C[C@H]3CO)O[C@]3(C(=O)N(Cc4cccc(N5C(=O)c6cccc7cccc5c67)c4)c4ccccc43)[C@H]2C)cc1 2.43
CN(C)C(=O)[C@]1(CCS(=O)(=O)c2ccccc2)N=C(c2ccc(OCCCO)cc2)O[C@@H]1c1ccccc1N=[N+]=[N-] 1.69
COC(=O)[C@@]1(Cc2ccc(OC)cc2)[C@H]2c3cc(C(=O)N4CCCC4)n(Cc4c(-c5ccccc5)noc4C)c3C[C@H]2CN1C(=O)c1ccccc1 1.77
O=C1O[C@H](c2ccccc2)[C@H](c2ccccc2)N2[C@H]1[C@@H](C(=O)O)[C@]1(C(=O)Nc3ccc(C#CC4=CCCCC4)cc31)[C@H]2c1ccc(O)cc1 -0.776
COc1cc2c(cc1OC)CN(C(=O)[C@@H]1[C@H]3C(=O)O[C@H](c4ccccc4)[C@H](c4ccccc4)N3[C@H](c3ccc(OCCO)cc3)[C@@]13C(=O)Nc1ccccc13)CC2 5.44
COC(=O)[C@@]1(Cc2ccccc2)[C@H]2c3cc(C(=O)N(C)C)n(CCN4CNCC4=O)c3C[C@H]2CN1C(=O)c1ccccc1 0.1
CN(C)c1ccc(C(O)C2C=CC3C(=O)N(c4ccccc4)C(=O)C3N2Nc2ccc([N+](=O)[O-])cc2)cc1 (centres undefined) 2.39
C=C(C)c1cc2c(c(CCCCCC)n1)[Si](C(C)C)(C(C)C)OC2 -0.9
O=C1O[C@@H](c2ccccc2)[C@@H](c2ccccc2)N2[C@@H](c3ccc(O)cc3)[C@]3(C(=O)Nc4ccc(C#CC5(O)CCCCCC5)cc43)[C@@H](C(=O)NC[C@H](O)c3ccccc3)[C@H]12 1.24
COCCCNC(=O)[C@@]1(Cc2ccccc2N=[N+]=[N-])N=C(c2ccc(OCCCO)cc2)O[C@H]1c1ccccc1 0.388
O=C1O[C@H](c2ccccc2)[C@H](c2ccccc2)N2[C@H]1[C@@H](C(=O)Nc1nc3ccccc3s1)[C@]1(C(=O)Nc3ccc(C#CCCO)cc31)[C@H]2c1ccc(O)cc1 1.14
COC(=O)[C@@]1(Cc2ccccc2)[C@H]2c3cc(C(=O)N(C)C)n(CCc4ccc(O)c(OC)c4)c3C[C@H]2CN1C(=O)c1ccccc1 0.409
O=C1OCC=C[C@H]2OC34C=CCN(c5ccc(Cl)cc5)C(=O)[C@H]3N(CCO)C(=O)[C@@H]4[C@@H]12 (some centres undefined) 0.0595
